TEAD-YAP block – TEAD-YAP interaction inhibition. HEK-TIYL cells, TEAD-Gal4/YAP UAS-luciferase luminescence. inhibition, % at 9.12 µM. actives 1.4% (n = 640,000). AID 1259422; in the data active = inhibition above about 32%;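 also: 0% = median of test compound wells and 100% = reference inhibitor wells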
FBW7 activator – human FBW7 E3 ligase activation, primary screen. Q969H0. AlphaScreen FBW7–phospho-cyclin E peptide binding, activator screen. normalized activity (activation), % at 26.1 µM. actives 0.13% (n = 650,000). AID 1259310; in the data active = normalized activity above about 1.9%;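 also: purified mutant Fbw7 with reduced substrate affinity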
GPR151 activ – activators of human GPR151 | PathHunter beta-arrestin GPR151 cells, luminescence | activation, % at 11.2 µM | actives 1% (n = 650,000) | AID 1508602; in the data active = activation above about 4.9%;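 also: 0% = median of compound wells and 100% = cells with positive control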
MITF inh – blocks human microphthalmia-associated transcription factor; AlphaScreen MITF homodimerization, bead proximity signal; inhibition, % at 2.6 µM; actives 0.91% (n = 650,000); AID 1259374; in the data active = inhibition above about 50%;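 also: 0% = vehicle wells with protein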
Numbers without * were called inactive. Only some compounds are listed: those with a hit (about 3.5% of all), similar ones and a draw of the others.

SMILES	TEAD-YAP block	FBW7 activator	GPR151 activ	MITF inh
CC1(C)CC(=NNC(=O)c2n[nH]c3c2CCC3)CC(C)(C)N1	62*	0	3	4
COc1ccc(/C=C/c2nc3cc([N+](=O)[O-])cc([N+](=O)[O-])c3o2)cc1	-3	0	2	-5
Cc1ccc(CNC(=O)c2ccc(-n3cccc3)cc2)cc1	-17	0	1	41
C=CCOc1cccc(/C=C2\C(=O)N(CCc3ccc(OC)c(OC)c3)C(C)=C2C(=O)OC)c1	-13	0	0	61*
Cc1sc2ncn(CC(=O)Nc3ccc4c(c3)OCCO4)c(=O)c2c1S(=O)(=O)N1CCOCC1	-6	1	0	-6
O=[N+]([O-])c1cc(Oc2ccc(F)cc2)cc(Oc2ccc(F)cc2)c1	-11	0	0	-3
Cc1ccc(NS(=O)(=O)c2cc(C(=O)Nc3ccccc3)ccc2Br)cc1	39*	0	1	-6
CCSC1=NSC2=NC(=O)/C(=C\c3ccc(Br)o3)C(=N)N12	8	0	0	83*
O=C(NC1CCCCC1)c1ccc(CSc2ccc(Cl)cc2)cc1	-4	0	0	-7
Cc1ccnc(NC(=O)Cn2ncc3c2-c2cc(C)ccc2OC3)c1	-1	0	0	-6
COc1cc(S(=O)(=O)Nc2cc(OC)c(Cl)cc2OC)ccc1Cl	50*	0	3	13
COc1ccc(OCC2c3cc(OC)c(OC)cc3CCN2C(=O)/C=C/c2cc(OC)c(OC)c(OC)c2)cc1 (configuration not stated)	29	0	-1	-4
CCOc1ccc(NC(=O)c2ccc(F)c(S(=O)(=O)NC3CCCC3)c2)cc1	69*	0	2	24
O=C(Nc1ccccc1C(F)(F)F)c1coc(=O)c2ccccc12	1	0	0	18
O=C(COc1ccccc1[N+](=O)[O-])Nc1ccccn1	36*	0	-9	3
Cc1ccccc1NC(=S)Nc1cccnc1	1	0	-1	9
COC(=O)CSc1nnc(-c2cccnc2)n1C	2	1.9*	0	10
CC(C)n1cnc2c(NCc3nc4ccccc4[nH]3)nc(-c3cccc(N)c3)nc21	84*	0	2	3
CCC(C(=O)O)N1C(=O)/C(=C\c2ccc(C)o2)SC1=S (configuration not stated)	0	0	-1	62*
CCCN1C(=O)c2ccc(C(=O)Nc3ccc(C(=O)O)cc3)cc2C1=O	53*	0	-1	18
c1cncc(Nc2nc(NCc3nc4ccccc4[nH]3)c3[nH]cnc3n2)c1	0	3.0*	-2	-8
CC1(C)C(c2ccc(F)cc2)=[N+]([O-])C2(CCCCC2=O)N1O (configuration not stated)	-7	1	2	8
Oc1ccc(CN2CCN(c3ccc(F)cc3)CC2)c2cccnc12	-9	-1	5	38
CCOC(=O)C1=C(C)N=c2s/c(=C\c3c(F)cccc3Cl)c(=O)n2C1c1ccc(C)cc1 (configuration not stated)	-8	0	-1	-12
NC(=O)c1cnn(-c2ccnc(NC(=O)Cc3ccc(F)cc3)c2)c1	75*	0	0	-17
SMILES	TEAD-YAP block	FBW7 activator	GPR151 activ	MITF inh
O=C(Nc1cccc(C(F)(F)F)c1)c1ccc([N+](=O)[O-])o1	36*	0	0	12
CCOC(=O)C1C(=O)CC(C)(O)C(C(=O)OCC)C1c1ccc(C)o1 (configuration not stated)	11	0	1	11
CC1=C(C(=O)Nc2ccc([N+](=O)[O-])cc2)C(c2ccc(C(C)(C)C)cc2)NC(=O)N1 (configuration not stated)	-10	0	1	-7
Cc1cccc(-c2nc(Oc3ccc(C#N)cc3)c3ccccc3n2)c1	2	0	0	-1
O=C1NC(=O)N(Cc2ccccc2)C(=O)/C1=C/c1ccc(Br)o1	11	-1	-1	58*
O=C(Nc1cc(Cl)ccc1Cl)N[C@H]1C[C@H]2C(=O)N[C@@H](Cc3ccccc3)C(=O)N2C1	15	0	-1	-1

From PubChem BioAssay
